Tgondii IFNg = T. gondii growth inhibition under IFN-gamma. Toxoplasma gondii growth in IFN-gamma-treated host cells; stronger effect = lower value. activity change, negative = inhibition, % (concentration not given with the values). actives 3.8% (n = 69,000). AID 1259416; in the data active = activity change below about -70%, passing the limit was not always enough;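 note: host cells are HeLa cells infected with Toxoplasma gondii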
Large screens that a line does not name were inactive. Many of the other results were omitted from the sample, so hits are more common in it than they were.

Cc1ccc(S(=O)(=O)Nc2ccc3c(c2)C(=O)N([C@@H](C)CO)C[C@@H](C)[C@H](CN(C)S(=O)(=O)c2cccs2)OCCCC[C@@H](C)O3)cc1	Tgondii IFNg -103
Cc1n[nH]c(C)c1C(=O)N1CCC(c2n[nH]c(=O)n2-c2ccccc2)CC1	none
Cc1c(C(=O)N(Cc2ccncc2)C2CCN(C)CC2)[nH]c2ccc(F)cc12	none
CC(C)c1ccc(NC(=O)c2c(O)c3ccccc3n(-c3ccccc3)c2=O)cc1	none
CCCc1cc(-c2cc(NC3CCNCC3)nc3[nH]ccc23)nc(C)n1	Tgondii IFNg -80
FC(F)(F)c1cc(N/N=C2/CCSc3sccc32)cc(C(F)(F)F)c1	Tgondii IFNg -103
Cc1ccc(NC(=O)CC(=O)NCCN2CCCC2)cc1Cl	none
O=C(Cn1ncc2c(N3CCN(c4ccccc4)CC3)ncnc21)Nc1ccc(OC(F)(F)F)cc1	none
CO[C@H]1CN(C)C(=O)c2cc(NC(=O)c3nc4ccccc4s3)ccc2OC[C@@H](C)NC[C@@H]1C	none
CCN1C(=O)CC2C1CCN2S(=O)(=O)c1cn(C)cn1 (centres undefined)	none
Cc1ccc(NC(=O)CS(=O)CC(=O)Nc2ccc3c(c2)CCC3)cc1Cl (centres undefined)	Tgondii IFNg -88
CCN(CC)c1ccc(NC(=S)NC(=O)c2ccc(OC)cc2)cc1	none
Cc1cccn2c(=O)c(-c3nn[nH]n3)cnc12	none
C[C@@H]1CN([C@H](C)CO)S(=O)(=O)c2ccc(C#CC(C)(C)O)cc2O[C@H]1CN(C)Cc1ccc(F)cc1	Tgondii IFNg -116
CCOc1cccc(C2c3[nH]c4ccccc4c3CCN2C(=O)C2CCC2)c1 (centres undefined)	none
CCOc1cccc(C2c3[nH]c4ccccc4c3CCN2C(=O)c2ccco2)c1 (centres undefined)	Tgondii IFNg -109
CCOC(=O)c1c(C)[nH]c(C(=O)N2CCC(O)(c3ccc(C)cn3)CC2)c1C	none
COCCCNC(=O)COc1ccc(S(=O)(=O)N2CCOCC2)cc1Cl	none
O=C(Cc1ccc(OC(F)(F)F)cc1)N1CCc2[nH]cnc2C12CCCC2	Tgondii IFNg -79.7
COCCC(=O)c1cc(-c2ccn[nH]2)n2ccccc12	none
CCOc1cccc(C2c3[nH]c4ccccc4c3CCN2C(=O)c2cccc(Cl)c2)c1 (centres undefined)	Tgondii IFNg -122
CS(=O)(=O)N1CC(C(=O)Nc2nc(-c3ccccn3)cs2)Oc2ccccc21 (centres undefined)	Tgondii IFNg -101
CC1(C)C(=O)NC2=C1C(=O)C(=O)c1ccccc12	Tgondii IFNg -82.1
CC(C)n1c(SCC(=O)O)nc2ccccc21	none
COC(=O)C(CCSC)NC(=O)c1ccc(C(F)(F)F)cc1 (centres undefined)	none
C[C@H](CO)N1C[C@H](C)[C@@H](CN(C)Cc2ccc(Oc3ccccc3)cc2)Oc2c(NC(=O)CCC(F)(F)F)cccc2C1=O	none
COCCN1C(=O)N(Cc2cccc3ccccc23)C(=O)C12CCN(Cc1ccc(F)c(F)c1)CC2	none
CCc1ccccc1NC(=O)NCC(c1cccnc1)c1c[nH]c2ccccc12 (centres undefined)	none
CCC1COC2(CCCN(C(=O)c3ccc4nc[nH]c4c3)C2)C1 (centres undefined)	none
COc1ccc(CNC(=O)CCC2Nc3c4ccccc4nc(=S)n3C2=O)cc1 (centres undefined)	none
CC(C)CCN1CCc2nnc(CO)n2CC1	none
C[C@H](CO)N1C[C@H](C)[C@H](CN(C)S(=O)(=O)c2cn(C)cn2)Oc2cc(C#Cc3cccc(F)c3)ccc2S1(=O)=O	Tgondii IFNg -93
CC1Cc2cc(CN(C)C(=O)CCS(=O)(=O)c3cccc4cccnc34)ccc2O1 (centres undefined)	none
C[C@H](CO)N1C[C@H](C)[C@H](CN(C)S(=O)(=O)c2ccc(Cl)cc2)OCCCC[C@H](C)Oc2ccc(NC(=O)Nc3ccc(C(F)(F)F)cc3)cc2C1=O	none
Cc1cc2cccc(NC(=O)C(C)N3CCCC3=O)c2o1 (centres undefined)	none
Cc1onc(-c2ccccc2)c1C(=O)Oc1ccccc1N1CCOCC1	none
Cc1cc(C)cc(NC(=O)N2CCC3(CC2)CC(=O)c2ccccc2O3)c1	none
CC1c2snnc2-c2cc(Cl)ccc2S1(=O)=O (centres undefined)	Tgondii IFNg -102.5
CCOC(=O)c1nc(NCC2CCN(Cc3cccc(F)c3)CC2)c2ccccc2n1	none
COc1ccc(C)cc1-n1cnnc1CCN	none
COCCN1CCN(Cc2nccn2C)Cc2ccc(C)nc21	none
COc1cc2c(cc1-c1cncn1Cc1ccccc1CN(C)C)OCCCO2	none
Cc1ccc2[nH]c(C(=O)NCc3cccnc3)c(NC(=O)c3ccc(Cl)cc3)c2c1	none
CC(=O)C(Sc1nc(NCc2ccccc2)nc(N(C)C)n1)C(C)=O	none
Cn1cccc1C(=O)N1CCCC2(CC(Nc3ccccn3)CO2)C1 (centres undefined)	none
COc1cc(N2CC[C@H]3[C@@H]2CCN3C(=O)c2ccco2)ncn1	none
CC(=O)N1CCOC2(CCCN(S(=O)(=O)c3ccccc3F)C2)C1 (centres undefined)	none
COc1ccc(C)cc1NC(=O)N1CCCC2(C1)Nc1cccnc1NC2=NC1CCCC1 (centres undefined)	none
CCOc1ccccc1OCCN[C@H](C)Cc1ccc(OC)c(S(N)(=O)=O)c1	none
COc1cccc2c1C(=O)c1c(O)c3c(c(O)c1C2=O)C[C@@](O)(C(=O)CO)C[C@@H]3OC1C[C@H](N)[C@H](O)[C@H](C)O1 (some centres undefined)	Tgondii IFNg -90
CCc1cnc(N2CCO[C@@H]3CN(Cc4ccoc4)CC[C@H]3C2)nc1	none
CC1CCN(S(=O)(=O)c2ccc3c(c2)CCC(=O)N3CC(=O)Nc2ccc(F)cc2)CC1	none
Cc1cc(N2CC[C@@H](c3ccc4c(c3)OCO4)[C@H](O)C2)nc2cc(F)ccc12	none
Cn1c(CN2CCCC(OCc3ccccn3)C2)cc2cc(F)ccc21 (centres undefined)	none
CCCOC1CCCN(S(=O)(=O)NCc2ccccc2)C1 (centres undefined)	none
C[C@H](CO)N1C[C@H](C)[C@@H](CN(C)S(=O)(=O)c2ccc(Cl)cc2)OCCCC[C@H](C)Oc2ccc(NC(=O)Nc3ccc(C(F)(F)F)cc3)cc2C1=O	none
C=CCn1c2ccccc2c2ccccc21	none
C[C@@H]1CN([C@H](C)CO)S(=O)(=O)c2ccc(C#Cc3cccc(F)c3)cc2O[C@H]1CN(C)S(=O)(=O)c1cn(C)cn1	none
CCNC(=O)c1sc2cc(C)ccc2c1Cl	none
O=C(CN1CCC(n2nnc3cc(C(F)(F)F)ccc32)CC1)N1CCc2ccccc21	Tgondii IFNg -81
COc1ccc(N(Cc2nc(-c3ccccc3OC)oc2C)S(=O)(=O)c2ccc(OC)cc2)cc1	none
CC(C)N1CCC(c2nnc3ccc(C(=O)Cc4ccccn4)cn23)C1 (centres undefined)	none
CCCCCCCc1nc2c(=O)[nH]c3ccccc3c2o1	none
O=C(CN1CCCC1)N1CCc2ccccc21	none
CN1CCC2(c3ccccc3)CCN(CC3CC3)CC12 (centres undefined)	none
C[C@H](CO)N1C[C@H](C)[C@H](CN(C)Cc2ccc(Cl)c(Cl)c2)Oc2c(NS(=O)(=O)c3ccc(F)cc3)cccc2C1=O	Tgondii IFNg -85
COc1ccc(S(=O)(=O)NCc2nc(-c3ccccc3)oc2C)cc1OC	none
CC(C)c1noc(CCNC(=O)c2ccccc2C2CCNC2)n1 (centres undefined)	none
CC(C)c1cc(C(=O)N2CCc3onc(-c4ccc5c(c4)OCO5)c3C2)n[nH]1	none
CCNC(=O)c1ccccc1OCc1nc(-c2ccc3c(c2)OCO3)no1	none
Cc1cc(NC(=O)N2CCC3(CC2)CC(=O)c2ccccc2O3)ccc1Br	Tgondii IFNg -75
CC(=O)N(c1ccc(NS(=O)(=O)c2cccs2)cn1)S(=O)(=O)c1cccs1	Tgondii IFNg -102.5
C[C@H](CO)N1C[C@H](C)[C@H](CN(C)C(=O)c2ccncc2)OCCCC[C@H](C)Oc2ccc(NS(=O)(=O)c3cccs3)cc2C1=O	none
Cc1cc(C)c(NC(=O)Cn2c(=O)cc(-c3nc(C4CC4)no3)c3ccccc32)c(C)c1	none
O=c1cc(N2CCOCC2)nc2c3ccccc3ccn12	none
Cc1ccc(C(=O)Nc2ccc(-c3nc(Cn4nc(C)cc4C)c(C)o3)cc2)cc1	none
CCNC(=O)c1ccc(-c2nc(CN3CCN(c4ccccc4)CC3)c(C)o2)cc1	none
COC(=O)c1sc2ccccc2c1Cl	none
CC(c1ccon1)N(C)S(=O)(=O)NCc1ccccc1 (centres undefined)	none

Assay outcomes as filed in PubChem BioAssay.
